# Activity calls are given as the source filed them.
# Legend:
# [1] = optical density shifts of acrAB sulA E. coli – strain DRC41, OD650, 48 h, E. coli filamentation inducer project, primary screen (AID 1152); conditions: higher = more signal, called active from +8 up or from −8 down;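 further: E. coli MC1000 strain DRC41 lacking acrAB efflux pump and sulA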
# [2] = probe aLefty1 binding on compound microarray – biochemical, small-molecule microarray, 635/667 nm fluorescence, primary screen (AID 1153); conditions: higher = more signal;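 further: score merges spot fluorescence with signal-to-noise ratio from the scanned slide images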
# [3] = plasmodial surface anion channel blockers, osmotic lysis – cell-based, P. falciparum Indochina, OD700, 1 h, primary screen (AID 1154); conditions: P. falciparum Indochina infected RBC osmotic lysis, higher = more signal, called active from +8 up or from −8 down
# [4] = plasmodial surface anion channel blockers, osmotic lysis – cell-based, P. falciparum Indochina, OD700, 2 h, primary screen (AID 1155);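 further: lysis reports solute entry through the parasite surface anion channel PSAC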; conditions: P. falciparum Indochina infected erythrocytes, higher = more signal, called active from +8 up or from −8 down
# [5] = changes in parasitized red cell lysis, either direction – P. falciparum Indochina, OD700, 3 h, PSAC antagonist project, primary screen (AID 1156); conditions: P. falciparum-infected erythrocytes, osmotic lysis, higher = more signal, called active from +8 up or from −8 down
# [6] = plasmodial surface anion channel blockers, osmotic lysis – cell-based, P. falciparum Indochina, OD700, 18 h, primary screen (AID 1157); conditions: P. falciparum Indochina infected erythrocytes, osmotic lysis OD700, 18 h; higher = more signal, called active from +8 up or from −8 down
# [7] = S6 kinase pathway phospho-S6 level changes – cell-based, A549, cytoblot, luminescence, serum-stimulated, primary screen (AID 1158); conditions: 5 h, higher = more signal;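 further: serum-stimulated A549 lung adenocarcinoma cells; signal is phosphorylated S6 detected by cytoblot immunostaining with HRP secondary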
# [8] = target: NADPH oxidase 2 (Homo sapiens) (UniProt P04839); experiment: compounds shifting NOX2 Amplex Red fluorescence – cell-based, HEK293-NOX2, PMA-stimulated, NOX inhibitor project, primary screen (AID 1159); conditions: 45 min, higher = more signal, called active from +8 up or from −8 down; further: test concentration not given here
# [9] = target: NADPH oxidase 4 (Homo sapiens) (UniProt Q9NPH5); experiment: compounds shifting NOX4 Amplex Red fluorescence – cell-based, HEK293-NOX4, tetracycline-induced, NOX inhibitor project, primary screen (AID 1160); conditions: HEK293-NOX4, Amplex Red H2O2 fluorescence, 45 min; higher = more signal, called active from +8 up or from −8 down
# [10] = target: NADPH oxidase 5 (Homo sapiens) (UniProt Q96PH1); experiment: compounds shifting NOX5 Amplex Red fluorescence – cell-based, HEK293-NOX5, NOX inhibitor project, primary screen (AID 1161); conditions: HEK293-NOX5, ionomycin, 45 min, higher = more signal
# [11] = compound effects on lung adenocarcinoma cell viability – A549, calcein-AM fluorescence, 48 h, basal, profiling panel (AID 1162); conditions: higher = more signal; further: test concentration not given here
# [12] = compound effects on differentiated 3T3-L1 adipocyte viability – cell-based, 3T3-L1 adipocytes, calcein-AM fluorescence, 48 h, basal, profiling panel (AID 1163); conditions: 3T3-L1 adipocytes viability, higher = more signal; further: test concentration not given here
# [13] = compound effects on hepatocellular carcinoma cell viability – HepG2, calcein-AM fluorescence, 48 h, basal, profiling panel (AID 1164); conditions: higher = more signal; further: test concentration not given here
# [14] = compound effects on multiple myeloma cell viability – MM1S, calcein-AM fluorescence, 48 h, basal, profiling panel (AID 1165); conditions: higher = more signal; further: test concentration not given here
# [15] = calcein-AM signal in unstimulated myeloma cells – cell-based, calcein-AM fluorescence, 48 h, PK04 Diversity Set, profiling panel (AID 1166); conditions: RPMI8226 myeloma viability, higher = more signal;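 further: cells grown under basal conditions without added stimulus; test concentration not given here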
# [16] = JC-1 mitochondrial signal, unstimulated HepG2 cells – cell-based, JC-1 fluorescence, 24 h, 100 nL compound, profiling panel (AID 1167); conditions: HepG2 mitochondrial potential, higher = more signal; further: test concentration not given here
# [17] = JC-1 mitochondrial signal, unstimulated adipocytes – cell-based, JC-1 fluorescence, 3T3-L1 adipocytes, 24 h, 100 nL compound, profiling panel (AID 1168); conditions: JC-1 mitochondrial fluorescence, higher = more signal, called active from +8 up or from −8 down; further: test concentration not given here
# [18] = JC-1 mitochondrial signal, unstimulated myeloma cells – cell-based, JC-1 fluorescence, RPMI8226, 24 h, 100 nL compound, profiling panel (AID 1169); conditions: JC-1 mitochondrial potential fluorescence, higher = more signal; further: test concentration not given here
# [19] = JC-1 mitochondrial signal, unstimulated MM1S myeloma – cell-based, JC-1 fluorescence, 24 h, 100 nL compound, profiling panel (AID 1170); conditions: MM1S mitochondrial potential, higher = more signal; further: test concentration not given here
# [20] = resazurin metabolic signal in A549 cells – cell-based, resazurin fluorescence, 24 h, PK04 Diversity Set, profiling panel (AID 1171); conditions: A549 viability, higher = more signal, called active from +8 up or from −8 down; further: test concentration not given here
# Chain of NADPH oxidase 4 (Homo sapiens) (Q9NPH5 whole entry, looked up): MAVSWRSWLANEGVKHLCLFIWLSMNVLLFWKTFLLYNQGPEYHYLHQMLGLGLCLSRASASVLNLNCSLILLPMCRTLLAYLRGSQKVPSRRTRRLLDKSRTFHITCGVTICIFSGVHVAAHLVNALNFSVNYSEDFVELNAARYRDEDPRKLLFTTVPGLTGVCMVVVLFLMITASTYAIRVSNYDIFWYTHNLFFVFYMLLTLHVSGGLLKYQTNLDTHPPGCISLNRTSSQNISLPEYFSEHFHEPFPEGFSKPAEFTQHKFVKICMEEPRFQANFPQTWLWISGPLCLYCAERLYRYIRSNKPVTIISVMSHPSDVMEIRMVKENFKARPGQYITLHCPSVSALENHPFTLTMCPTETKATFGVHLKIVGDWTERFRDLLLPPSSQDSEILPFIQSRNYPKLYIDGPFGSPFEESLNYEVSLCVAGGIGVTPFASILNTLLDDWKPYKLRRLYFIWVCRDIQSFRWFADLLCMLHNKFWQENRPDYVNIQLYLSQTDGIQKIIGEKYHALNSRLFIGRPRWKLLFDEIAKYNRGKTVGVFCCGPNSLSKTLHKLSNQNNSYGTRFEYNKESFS
# Chain of NADPH oxidase 5 (Homo sapiens) (Q96PH1 whole entry, looked up): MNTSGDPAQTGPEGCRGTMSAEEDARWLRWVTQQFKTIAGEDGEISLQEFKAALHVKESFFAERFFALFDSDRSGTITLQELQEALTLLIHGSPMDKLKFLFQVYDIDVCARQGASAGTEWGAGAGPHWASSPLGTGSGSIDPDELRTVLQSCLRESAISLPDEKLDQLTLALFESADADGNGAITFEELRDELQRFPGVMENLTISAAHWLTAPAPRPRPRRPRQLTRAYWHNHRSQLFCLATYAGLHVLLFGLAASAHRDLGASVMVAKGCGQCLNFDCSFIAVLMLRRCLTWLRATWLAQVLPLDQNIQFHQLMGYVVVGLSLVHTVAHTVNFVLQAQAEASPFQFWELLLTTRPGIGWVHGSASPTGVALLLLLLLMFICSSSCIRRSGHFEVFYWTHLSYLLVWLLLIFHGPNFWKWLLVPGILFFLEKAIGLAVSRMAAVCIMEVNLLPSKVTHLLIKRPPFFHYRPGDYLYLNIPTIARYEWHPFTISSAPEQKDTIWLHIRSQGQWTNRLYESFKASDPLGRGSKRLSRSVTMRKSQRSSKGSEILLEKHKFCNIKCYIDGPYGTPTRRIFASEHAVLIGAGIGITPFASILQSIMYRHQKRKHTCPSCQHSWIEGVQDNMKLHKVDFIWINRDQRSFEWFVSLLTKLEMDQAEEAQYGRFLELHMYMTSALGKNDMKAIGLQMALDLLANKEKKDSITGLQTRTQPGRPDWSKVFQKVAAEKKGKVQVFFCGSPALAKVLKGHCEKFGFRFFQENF
# Chain of NADPH oxidase 2 (Homo sapiens) (P04839 whole entry, looked up): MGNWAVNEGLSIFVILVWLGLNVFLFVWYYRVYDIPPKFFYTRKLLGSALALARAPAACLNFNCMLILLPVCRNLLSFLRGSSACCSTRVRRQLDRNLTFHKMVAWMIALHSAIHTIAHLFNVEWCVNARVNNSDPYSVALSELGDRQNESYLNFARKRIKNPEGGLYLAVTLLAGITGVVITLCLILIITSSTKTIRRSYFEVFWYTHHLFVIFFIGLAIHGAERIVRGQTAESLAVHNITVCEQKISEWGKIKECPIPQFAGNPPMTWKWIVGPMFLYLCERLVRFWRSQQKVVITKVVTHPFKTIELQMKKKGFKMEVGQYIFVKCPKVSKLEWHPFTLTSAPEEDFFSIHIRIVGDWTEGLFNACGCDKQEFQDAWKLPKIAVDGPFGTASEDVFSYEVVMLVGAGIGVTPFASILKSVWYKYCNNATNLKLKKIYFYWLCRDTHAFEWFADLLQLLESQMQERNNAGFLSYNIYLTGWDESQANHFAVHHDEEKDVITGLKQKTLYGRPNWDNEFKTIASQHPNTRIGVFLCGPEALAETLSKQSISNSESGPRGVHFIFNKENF
Structure (SMILES),z-score [1],composite z-score [2],z-score [3],z-score [4],z-score [5],z-score [6],z-score [7],z-score [8],z-score [9],z-score [10],z-score [11],z-score [12],z-score [13],z-score [14],z-score [15],z-score [16],z-score [17],z-score [18],z-score [19],z-score [20]
CC(C)N1CC=CC23O[C@@H]4C=CCCOC(=O)C4[C@H]2C(=O)N(CCCCCCO)[C@@H]3C1=O (stereo not given in full),0.383 (inactive),-0.007,0.156 (inactive),0.405 (inactive),0.799 (inactive),0.647 (inactive),0.342,0.584 (inactive),-0.185 (inactive),1.52,0.647,-0.505,0.677,0.585,0.788,0.614,0.294 (inactive),0.936,-0.768,0.711 (inactive)
C=C(/C(=C/C[C@H](OC(C)=O)c1ccc(OCCO)cc1)c1cnc2ccccc2c1)C(C)C,1.02 (inactive),-0.314,12.8 (active),1.64 (inactive),1.56 (inactive),0.749 (inactive),0.268,-2.21 (inactive),-0.569 (inactive),-1.8,0.207,1.03,-0.427,-0.753,0.383,1.56,-0.449 (inactive),-0.416,0.0674,1.76 (inactive)
O=C1[C@H]2[C@H]3[C@H](O)[C@H](O)CC(=NOCc4ccccc4)[C@H]3CC[C@H]2C(=O)N1c1ccc(F)cc1F,-0.139 (inactive),-0.761,9.01 (active),1.42 (inactive),0.155 (inactive),-0.304 (inactive),-0.392,-4.97 (inactive),0.187 (inactive),-0.471,0.213,0.118,-0.196,0.772,0.471,0.577,0.918 (inactive),0.305,-0.801,-0.0399 (inactive)
CO[C@@H]1COC(=O)CCC[C@@H](C)[C@H](OC)COC(=O)CCC[C@H]1C,-0.665 (inactive),-0.0933,0.553 (inactive),0.637 (inactive),0.719 (inactive),0.49 (inactive),-0.918,0.545 (inactive),0.567 (inactive),0.031,-0.378,-0.465,-0.125,-0.197,0.239,-0.075,-0.996 (inactive),0.822,-0.162,0.183 (inactive)
CO[C@H]1COC(=O)[C@H](C)NC(=O)[C@@H](C)COC(=O)CC=C[C@@H]1C,0.66 (inactive),-0.251,0.945 (inactive),0.54 (inactive),0.795 (inactive),0.465 (inactive),0.0768,-0.835 (inactive),0.412 (inactive),0.193,-0.0101,0.0176,-0.368,-0.303,0.693,-0.176,-1.32 (inactive),-0.282,-0.863,-0.162 (inactive)
CCc1cccc(NC(=O)O[C@H]2[C@H](OC(=O)Nc3ccc4c(c3)OCO4)[C@@H](OC(=O)Nc3ccc4c(c3)OCO4)[C@@H](OC)O[C@@H]2CO)c1,0.861 (inactive),1.01,7.56 (inactive),1.22 (inactive),1.37 (inactive),0.495 (inactive),0.19,-3.12 (inactive),-0.812 (inactive),-1.87,-1.1,0.29,-1.66,-1.33,-0.976,0.0535,0.892 (inactive),-0.806,-0.503,0.735 (inactive)
Cn1cccc1C(O)C1C=CC2C(=O)NC(=O)C2N1Nc1ccccn1 (stereo not given),-1.07 (inactive),-0.289,2.33 (inactive),2.41 (inactive),0.801 (inactive),1.49 (inactive),-1.14,-2.54 (inactive),-4.94 (inactive),-5.28,-1.77,-0.0273,-2.88,-1.99,-3.88,-4.01,1.73 (inactive),-1.11,-1.88,-1.14 (inactive)
COCCOC(=O)N1C(=O)[C@@]2(c3ccccc31)[C@H](C(N)=O)[C@H]1C(=O)O[C@H](c3ccccc3)[C@H](c3ccccc3)N1[C@@H]2c1ccccc1OCCO,0.582 (inactive),0.144,3.59 (inactive),1.14 (inactive),-0.0776 (inactive),1.2 (inactive),0.404,1.56 (inactive),1.43 (inactive),0.483,-0.421,1.59,-1.42,-3.2,-4.53,-0.728,0.633 (inactive),-1.1,-0.0748,-1.54 (inactive)
O=C1C[C@@H](O)[C@@H](O)[C@@H]2[C@@H]3C(=O)N(c4ccc(F)cc4F)C(=O)[C@@H]3CC[C@@H]12,-0.349 (inactive),-0.101,-0.571 (inactive),-0.0709 (inactive),-0.659 (inactive),-0.408 (inactive),-0.0159,-2.64 (inactive),0.473 (inactive),-0.457,-0.294,-0.0367,0.644,-0.701,-0.709,-0.56,-0.597 (inactive),-0.28,0.959,0.824 (inactive)
